# Dicer inh – inhibitors of Dicer pre-microRNA processing, primary screen, biochemical, cat-ELCCA, chemiluminescence; cat-ELCCA pre-miR-21 Dicer processing; hits give high values; z-score at 25 µM; hit rate 6% among 47,000; AID 1347074, 2019; in the data active = z-score above about 3, passing the limit was not always enough;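 note: plate controls were vehicle for no effect and no enzyme for full effect; higher signal means more uncleaved substrate so more Dicer inhibition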
# Target sequence (Q9UPY3 whole entry, looked up): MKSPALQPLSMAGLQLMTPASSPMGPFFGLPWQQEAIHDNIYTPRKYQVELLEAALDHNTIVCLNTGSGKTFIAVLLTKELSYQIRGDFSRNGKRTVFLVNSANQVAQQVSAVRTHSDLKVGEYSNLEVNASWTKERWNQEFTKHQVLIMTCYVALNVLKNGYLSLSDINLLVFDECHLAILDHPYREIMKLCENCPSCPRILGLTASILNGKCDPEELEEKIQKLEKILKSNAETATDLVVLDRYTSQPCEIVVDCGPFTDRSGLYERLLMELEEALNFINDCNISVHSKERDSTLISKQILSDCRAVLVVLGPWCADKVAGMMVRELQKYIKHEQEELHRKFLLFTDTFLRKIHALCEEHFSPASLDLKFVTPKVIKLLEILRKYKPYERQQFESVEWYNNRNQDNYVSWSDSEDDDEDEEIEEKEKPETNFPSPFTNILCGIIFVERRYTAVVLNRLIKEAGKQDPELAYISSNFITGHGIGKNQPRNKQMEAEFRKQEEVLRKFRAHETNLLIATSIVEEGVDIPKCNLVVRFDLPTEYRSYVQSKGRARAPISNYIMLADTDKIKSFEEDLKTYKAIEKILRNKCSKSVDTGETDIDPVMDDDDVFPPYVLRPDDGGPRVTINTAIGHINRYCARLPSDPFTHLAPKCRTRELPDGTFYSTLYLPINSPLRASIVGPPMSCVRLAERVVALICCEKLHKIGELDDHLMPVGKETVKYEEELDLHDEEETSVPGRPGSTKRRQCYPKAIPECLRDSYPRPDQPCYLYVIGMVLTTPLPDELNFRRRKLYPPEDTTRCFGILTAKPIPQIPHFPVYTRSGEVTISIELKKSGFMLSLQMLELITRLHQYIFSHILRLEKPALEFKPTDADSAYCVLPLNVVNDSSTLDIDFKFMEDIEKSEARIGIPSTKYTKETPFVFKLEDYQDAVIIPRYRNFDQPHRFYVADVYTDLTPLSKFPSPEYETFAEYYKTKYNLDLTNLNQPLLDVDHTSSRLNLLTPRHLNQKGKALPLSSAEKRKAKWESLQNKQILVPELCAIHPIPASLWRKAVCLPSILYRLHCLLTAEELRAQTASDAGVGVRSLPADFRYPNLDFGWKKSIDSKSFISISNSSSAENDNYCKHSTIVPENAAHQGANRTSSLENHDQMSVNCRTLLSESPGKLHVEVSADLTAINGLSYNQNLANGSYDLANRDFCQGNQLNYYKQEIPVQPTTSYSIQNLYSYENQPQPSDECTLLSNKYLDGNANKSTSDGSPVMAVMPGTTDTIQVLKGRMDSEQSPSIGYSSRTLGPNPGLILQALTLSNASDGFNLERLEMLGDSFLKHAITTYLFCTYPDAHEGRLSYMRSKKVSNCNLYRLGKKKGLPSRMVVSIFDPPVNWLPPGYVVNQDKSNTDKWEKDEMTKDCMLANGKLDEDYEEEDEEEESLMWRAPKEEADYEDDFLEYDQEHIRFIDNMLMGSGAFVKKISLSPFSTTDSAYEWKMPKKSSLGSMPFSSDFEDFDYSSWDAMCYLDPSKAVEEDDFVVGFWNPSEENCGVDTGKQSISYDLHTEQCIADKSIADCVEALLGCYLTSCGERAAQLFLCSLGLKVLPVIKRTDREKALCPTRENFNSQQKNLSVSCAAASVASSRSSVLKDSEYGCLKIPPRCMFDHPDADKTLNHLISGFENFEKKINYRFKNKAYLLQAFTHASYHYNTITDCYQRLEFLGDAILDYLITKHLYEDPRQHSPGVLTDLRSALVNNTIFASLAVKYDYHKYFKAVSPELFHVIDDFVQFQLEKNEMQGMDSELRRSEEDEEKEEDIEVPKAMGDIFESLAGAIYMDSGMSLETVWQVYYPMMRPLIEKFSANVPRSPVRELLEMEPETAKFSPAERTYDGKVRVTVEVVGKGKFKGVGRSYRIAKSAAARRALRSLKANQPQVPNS
# * = called active by the depositor. Only a selection was taken, and hits are over-represented in it overall.
SMILES,Dicer inh
COc1ccccc1C1CC(=O)C2=C(C1)NC(C)=C(C(=O)OCC1CCCO1)C2c1ccc(F)cc1 (stereo not given),0.4
O=c1cc(-c2ccccc2)nc2nc[nH]n12,1.1
Oc1ccc2ncccc2c1C(Nc1ccccn1)c1ccc(F)cc1 (stereo not given),0.2
CCOc1ccccc1C1C(C(=O)OC2CCCCC2)=C(C)NC2=C1C(=O)CCC2 (stereo not given),1.7
O=C1c2ccccc2C(=O)C1(c1ccccc1)N1CCN(c2ccccn2)CC1,-0.38
CC1(C)CCc2cc(/C=N/O)ccc2O1,-0.04
OCc1cccc2cccc(Br)c12,-0.22
C=CCOC(=O)C(CC(=O)O)NC(=O)OCC1c2ccccc2-c2ccccc21 (stereo not given),-0.22
COc1ccc(-c2nc(-c3ccc(C)cc3)no2)cc1OC,1.8
CN(C)Cc1c(O)ccc2ccccc12,5.3*
O=C(Cn1nnc2sc3c(c2c1=O)CCCC3)Nc1ccccc1,0.74
CCOc1cc(C2c3c(oc4ccc(C)cc4c3=O)C(=O)N2Cc2ccc(C)cc2)ccc1O (stereo not given),0.54
O=C1NS(=O)(=O)c2ccc(Cl)cc2Sc2ccccc21,0.03
CCOC(=O)C1=C(c2ccccc2)Nc2ncnn2C1c1cccc(Br)c1 (stereo not given),3.2*
O=C(c1ccncc1)N(c1cc2sc(=O)oc2c2ccccc12)S(=O)(=O)c1ccc(F)cc1,-2.7
COc1c(C(=O)Nc2ccc(Cl)cc2)cnc2c1c(C)nn2C,1.6
CCOC(=O)c1ccc(NC(=S)Nc2ncccc2C)cc1,0.21
Cc1cc(C(F)(F)F)cc(NNC(=O)c2ccc(Cl)cc2)n1,0.64
COc1cccc(/C=C/N2CCCC2)c1[N+](=O)[O-],-0.21
CCOc1cc(C2c3c(oc4ccc(C)cc4c3=O)C(=O)N2Cc2ccc3c(c2)OCO3)ccc1O (stereo not given),0.86
CC(=O)N1CCC(C(=O)Nc2ccc3nc(C)ccc3c2)CC1,-0.43
Cc1ccc(S(=O)(=O)NNc2ncnc3c2cnn3C)cc1,0.55
CCOC(=O)c1cccc(C(=O)O)n1,0.56
C=CCSc1nsc(SCC(=O)c2ccc([N+](=O)[O-])cc2)c1C#N,-1.2
Cc1nc2ccc(NC(=O)c3ccccc3C)cc2o1,-1.3
SMILES,Dicer inh
Cc1coc(C)c1C(=O)CC1(O)C(=O)N(C)c2ccccc21 (stereo not given),3.4*
CCOC(=O)c1nn(-c2ccccc2)c(=O)c2c(N)c(C#N)c(-c3ccco3)cc12,-3
CCOC(=O)c1cnc(N2CCOCC2)nc1N,-0.5
CCN1C(=O)c2cccc3c(S(=O)(=O)N(C)c4ccccc4)ccc1c23,0.06
CSc1n[nH]c(-c2ccco2)c1C#N,-0.93
COc1cccc(C2Nc3ccccc3-c3cc(C)nn32)c1OC (stereo not given),-0.12
Cc1ccccc1NCc1c(C#N)c2ccccc2n1C,3.5*
CCOC(=O)c1cc(CSc2n[nH]c(=O)n2-c2ccccc2)on1,-0.14
CCCCSC1=C(C#N)C(=O)NCS1,5.7*
COc1ccc(S(=O)(=O)NC2CCCCC2)cc1-c1nnc2c3ccccc3c(C)nn12,2.2
FC(F)(F)c1ccc(NCn2nnc3cc(Cl)ccc32)cc1,6.5
Cc1nn(C(=O)C2CC2)c(C)c1Oc1ccc(Cl)cc1,-0.53
COc1ccc2c(c1)c1nc3cc4ccccc4cc3nc1n2C(C)=O,-1.5
CS(=O)(=O)c1ccc2sc(NC(=O)c3cc4ccccc4o3)nc2c1,-0.08
Cc1ccc(OC(C)CC(=O)O)c([N+](=O)[O-])c1 (stereo not given),3.1*
CCOC(=O)N1CCc2c(sc(N)c2C#N)C1,-0.06
COc1cccc(C2N=C(N)Nc3nc4ccccc4n32)c1 (stereo not given),2.1
COc1cc(CNCCSc2nnnn2C)ccc1OCc1ccccc1F,0.62
COc1cccc(C2CC(C(F)(F)F)n3ncc(C(=O)O)c3N2)c1 (stereo not given),-0.84
CN(C1=NS(=O)(=O)c2ccccc21)c1ccccc1C(=O)O,2
CN1C(=O)c2cccc3cccc(c23)C1=O,-1.1
COC(=O)c1cnc(N2CCN(c3ncc(C(=O)OC)c(C(F)(F)F)n3)CC2)nc1C(F)(F)F,-0.64
Nc1ccc(-c2nc3c(N)cccc3[nH]2)cc1,15
COc1ccc(-c2nc3n(n2)C(c2ccc4c(c2)OCO4)C2=C(CC(C)(C)CC2=O)N3)cc1OC (stereo not given),3*
N#CC1=C(OC(=O)c2c(F)cccc2Cl)c2ccc(Cl)cc2N(S(=O)(=O)c2ccc(Cl)cc2)CC1,-1.1
SMILES,Dicer inh
CCOC(=O)C1=C(C)Nc2nnnn2C1c1ccccn1 (stereo not given),2.3
COC(=O)Cn1c(=O)oc2ccccc21,-0.07
COc1cccc(C2Sc3ccccc3NC3=C2C(=O)c2ccccc23)c1OC (stereo not given),3.6*
COc1ccc(OCCCN2CCCCC2)cc1,0.21
Cc1nn2c(C(F)(F)F)cc(-c3cccnc3)nc2c1-c1ccc(Cl)cc1,-0.72
COc1ccc(N2C(=O)CC(NCCc3c[nH]c4ccc(Cl)cc34)C2=O)cc1 (stereo not given),-0.9
CN1CCc2c(sc3c2C(=O)NC(c2cc(Br)ccc2OCc2ccccc2)N3)C1 (stereo not given),-1.3
O=C(Nc1ccc(Cl)cc1)N1CCOCC1,0.1
CCCc1c(O)nc2ccccn2c1=O,0.21
CC1=C(C(=O)Nc2ccc(C)cn2)C(c2cccc(Br)c2)C2=C(CC(C)(C)CC2=O)N1 (stereo not given),1.3
Cc1ccc(S(=O)(=O)Nc2cc(C)ccc2C)cc1,0.42
CC1=NN(c2ccc(C)cc2)C(=O)C1=C1SCCS1,-0.81
Cc1ccc2c(c1)C(O)(CC(=O)c1ccc(C(C)C)cc1)C(=O)N2 (stereo not given),0.2
CCN(CC)c1ccc(/C=C/c2noc(-c3ccccc3O)n2)cc1,0.97
CC(C)OC(=O)CSc1nnc(-c2ccccc2Cl)o1,2.8
O=C1NNC(c2ccccc2)C1c1ccccc1 (stereo not given),3.5*
CCCOC(=O)C1=C(C)NC2=C(C(=O)CC(C)(C)C2)C1c1ccc(Cl)cc1 (stereo not given),0.91
CCCc1c(C(=O)O)nnn1-c1nonc1N,0.95
C=CCN1C(=O)C2(/C(=C(/O)c3ccc(F)cc3)C(=O)C(=O)N2CCCOC)c2ccccc21 (stereo not given),-0.04
CC1(C)CC(=O)c2cnc(NC(=O)c3cccc4ccccc34)nc2C1,-0.79
O=S1(=O)CC(Sc2cccs2)c2ccccc21 (stereo not given),0.21
Oc1ccccc1/C=N/NC(=S)NC1CC2CC1C1C=CCC21 (stereo not given),3.8*
CN(/N=C1\CCCc2occ(C(=O)O)c21)c1ncc(Cl)cc1C(F)(F)F,0.7
COC(=O)c1cc(OC)c(OC)c(OC)c1N=C/C(C(C)=O)=C(\C)O,-0.53
COC(OC)C(C)NC(=O)NC(=O)c1c(F)cccc1F (stereo not given),-0.55
O=C(NNC(=S)Nc1ccc(F)cc1)c1ccccc1Cl,4.7*
COc1ccc(C2NCCc3c2[nH]c2ccc(OC)cc32)cc1 (stereo not given),-0.66
CC(C)Cc1ccc(C(C)C(=O)O/N=C(\N)c2ccc(C(F)(F)F)cc2)cc1 (stereo not given),3.2*
